Compounds without any hit were thinned out: in the full panel of roughly 83,000, 20% have a hit.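 Cells were grown in 96-well plates and exposed to the test compound at a single concentration for 48 hours; results are reported as percent growth, with values below 10 considered active.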 Values without a mark were called inactive. The source made the active and inactive calls.

The source of these data is PubChem BioAssay (NCI).

This assay has as its system HL-60(TB) leukemia. Nature of the assay: NCI-60 one-dose screen, 48 h (100 = growth as untreated, 0 = no growth, -100 = all killed). To be noted: 10 µM unless noted.
For `CCNCCOc1ccc(/C(=C(/CC)c2ccc(Cl)cc2)c2ccc(OCCCN(C)C)cc2)cc1`, the growth was -61.5% (active).
The result for `CCNCc1c(-c2cccc(OC(F)(F)F)c2)[nH]c2ccc(N3CCCC3)cc2c1=O` reads -8.31% (active).
As to `N/C(=N\OC(=O)CSc1nc2ccccc2s1)c1ccc(Cl)cc1`, the growth is 108%.
The result for `COc1cc(O)c2c(c1)/C=C/C[C@H](O)[C@H](O)C(=O)/C=C\C[C@H](C)OC2=O` reads -9.6% (active); that for `CCc1cccc2c3c(sc12)C(c1ccc(OC)cc1)C(C#N)=C(/N=C/c1ccc(Cl)cc1)O3` (stereo unspecified), 2.87% (active).
The result for `Nc1nc(N)c2c(n1)NC(c1ccccc1)CC(c1ccc(Nc3nc(NCCO)nc(Nc4ccc(Cl)cc4)n3)cc1)=N2` (stereo unspecified) reads 2.55% (active).
Turning to `O=C(C[n+]1ccnc2ccccc21)c1ccc(O)c(O)c1`, the growth was -24.7% (active).
As for `O=C1Nc2ccc(Cl)cc2/C1=C/c1ccc(OCc2ccc(F)cc2)cc1`, the growth is 94.6%.
Regarding `C=CCN(C)S(=O)(=O)/N=C1\NC(=O)NC1=C(Cl)Cl`, the growth is -51.7% (active).
Under `COc1ccc(-c2nc3cc(Cl)c(Cl)cc3n2CC(=O)N=Nc2c(O)[nH]c3ccc(OC)cc23)cc1` stands 86.3%.
The result for `NC(N)=Nc1ccc(Oc2cccc(NC(N)=Nc3ccc(I)cc3F)c2)cn1` reads 39.3%; that for `CC(C)(C)OC(=O)N1CCN(S(=O)(=O)/N=C2\NC(=O)NC2=C(Cl)Cl)CC1`, 40.3%.
On to `COC(=O)C1CCCN(S(=O)(=O)/N=C2\NC(=O)NC2=C(Cl)Cl)C1` (stereo unspecified), for which the growth is 73.6%.
In the case of `C#C[C@]1(O)CC[C@H]2[C@@H]3CC=C4c5sc(-c6ccccn6)nc5CC[C@]4(C)[C@H]3CC[C@@]21C`, the growth is 41.4%.
Take `CCn1c2ccc(/C=N/N(C)S(=O)(=O)CCN(C)C)cc2c2cc(/C=N/N(C)S(=O)(=O)CCN(C)C)ccc21`: the growth was 42.5%.
The result for `Clc1ccc(-c2csc(N/N=C/c3nc4ccccc4n3C3CC3)n2)cc1` reads 107%; that for `c1n[nH]cc1-c1nc2ccc3[nH]ncc3c2c2c1CCCC2`, 22.5%.
The result for `C=C1CC[C@@H]2[C@](C)(CO)[C@H](O)CC[C@@]2(C)[C@@H]1C/C(O)=C1\CCOC1=O` reads 95.3%; that for `Oc1ccc(CSc2nnc(-c3ccc(Cl)cc3)n2-c2ccccc2)c2cccnc12`, 23.6%; that for `COC(=O)c1cccc(NC2=CC(=O)C(C)=C(C)C2=O)c1`, 42%.
The result for `O=C(CSc1nc2ccccc2c(=O)n1-c1ccc(Cl)c(Cl)c1)Nc1ccc(S(=O)(=O)Nc2ccc(Cl)nn2)cc1` reads 106%; that for `CCn1c(SCC(=O)Nc2cccc(C(=O)/C=C/c3cc(OC)c(OC)c(OC)c3)c2)nc2ccccc2c1=O`, 48%; that for `C=C1C(=O)O[C@@H]2C[C@@H](C)[C@H](OC)CC(=O)[C@](C)(OC(C)=O)C[C@H](OC(=O)/C(C)=C\C)[C@@H]12`, 69.3%.
Consider `COc1ccc(-c2nn(-c3ccccc3)cc2/C=C/C(=O)c2ccc(NC(=O)CCCCCCC(=O)NO)cc2)cc1`, for which the growth is 116%.
For `COc1cc(N=Cc2sc(Nc3nccs3)nc2O)cc(OC)c1OC`, the growth is 82.8%.
As to `CC(C)Sc1nc(-c2ccccc2)c(C#N)c(N2CCOCC2)n1`, the growth was 105%.
